Laboratory results published in PubChem BioAssay AID686979 (National Center for Advancing Translational Sciences (NCATS), 2013).
In all, about 420,000 compounds went through this assay and about 50,000 (12%) were called active. Inconclusive results (about 26%) are left out. This is one part of a sample in which actives are shown more often than they occur. Values without a mark were called inactive. Calls come from the whole dose curve; as a rule, active = well fitted inhibition curve with a large enough effect; inconclusive = small, poorly fitted or top-dose-only effect; inactive = flat fitted curve, though single readings scatter.

assay: qHTS for Inhibitors of human tyrosyl-DNA phosphodiesterase 1 (TDP1): qHTS in cells in presence of CPT; conditions: chicken DT40 Tdp1-/-;hTDP1 cells + 20 nM CPT, ATP luminescence, 48 h; series mostly up to 46.2 µM; activity change, negative = growth inhibition: at the top concentration; note: nearly all actives have a fitted effect of over 55% in size
Procedure, shortened: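 Chicken DT40 Tdp1-/- cells stably complemented with human TDP1 were seeded at 400 cells/well in medium containing 20 nM camptothecin, exposed to pin-transferred compounds, and grown at 37 °C for at least 48 hr. Viability was read as ATP luminescence.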
% is set by controls: 0 for no effect and ±100 for the full control effect; potency is the fitted concentration of half-maximal effect.

Structure (SMILES)	activity change, negative = growth inhibition	Potency
CCCCOc1ccc(NC(=O)[C@@H]2CCCN2C(=O)C2CCN(S(=O)(=O)c3ccc(C)cc3)CC2)cc1	13.9%	
Cc1cc(OCC(=O)NCC(O)c2ccccc2)c2c(C)c(C)c(=O)oc2c1 (configuration not stated)	-26.3%	
CC(C)OCCCn1c(SCC(=O)c2ccccc2)nc2c(sc3ccccc32)c1=O	6.91%	
CC(=O)c1ccc(NC(=O)Cn2c(=O)oc3ccccc32)cc1	-7.78%	
Cc1cc(O)c(Sc2ccccc2)c(=O)o1	4.82%	
N#C/C(=C(/O)COC(=O)COc1ccc(Cl)cc1)c1nc2ccccc2[nH]1		4.11 µM (active)
COc1ccc(C(=O)Nc2cccc(/C=C(/CCC(=O)O)c3nc4ccccc4s3)c2)cc1	-26.9%	
CCCN(CCC)C(=O)C1CCCN(c2ncnc3c2nc2n3CCCCC2)C1 (configuration not stated)		14.6 µM (active)
CCc1cccc(C)c1NS(=O)(=O)c1cc(Br)cnc1N	10.5%	
CC(C)NC(=O)N1CCC2(CC1)CCN(C(=O)c1cccn1C)CC2	3.36%	
O=C(c1cccs1)N(C(=O)c1cccs1)c1ccccn1	2.25%	
COc1ccc(OC)c(-c2csc(NC(=O)COC(=O)C3CC3)n2)c1	4.83%	
COc1ccc(C(=O)OCc2cc(=O)n3ccsc3n2)cc1F	11.4%	
CCOc1ccccc1NC(=O)CCc1ccc(C)o1	17%	
Cc1ccccc1NC(=O)c1c(NC(=O)c2ccccc2F)sc2c1CCC(C)C2 (configuration not stated)	6.23%	
O=C1NC[C@H](CCCCN2C[C@H](Cc3ccc(O)cc3)N(CC3CCCCC3)C(=O)C2=O)N(CCc2ccccc2)C1=O	-7.53%	
COc1ccc(S(=O)(=O)NC(C)C(=O)NCc2ccncc2)cc1Cl (configuration not stated)	-17.2%	
Cc1ccc2nc(C)c3c(c2c1)N(c1ccccc1)CC3		11.6 µM (active)
O=C(CSC1CC(=O)N(CCc2ccccc2)C1=O)Nc1ccc(Cl)cc1 (configuration not stated)	-10.4%	
CC1(C)CC(=O)C=C(N2CCCC2)C1	5.46%	
CC1CN(C(=S)Nc2ccc(S(N)(=O)=O)cc2)CC(C)O1 (configuration not stated)	-15.7%	
O=C(NCc1cccc(Cl)c1)C1=CC=CN2CCS(=O)(=O)N=C12	-1.14%	
Cc1ccc(NC(=O)c2sc3nc(N)c(C#N)cc3c2N)cc1	-7.66%	
Cc1nnc(NC(=O)Cn2c(=O)sc3ccccc32)s1	9.47%	
Cc1cc(SCc2c(F)cccc2Cl)nc(=O)[nH]1	0.592%	
COc1cc(OC)cc(C(=O)NCC(=O)N2CCCCCCC2)c1	-3.83%	

Structure (SMILES)	activity change, negative = growth inhibition	Potency
CN(C)c1ccc(/C=C/c2sc3ccccc3[n+]2C)cc1		0.0447 µM (active)
Cc1ccc(NC(=S)N(Cc2ccco2)C(C)c2cccs2)cc1 (configuration not stated)	-11.9%	
Cc1cccc(NC(=O)Cn2c(=O)n(CCC(C)C)c(=O)c3cccnc32)c1	-24.7%	
CCCCNC(=O)CSc1nc2ccc(NC(=O)CSc3nnc(COc4ccccc4C)n3C)cc2s1	-23.5%	
CN1C(=O)/C(=C\c2cc(Br)cs2)c2ccccc21	-29.3%	
CN1C(=O)C2(OCCCO2)c2cc(Cl)ccc21	9.13%	
CCn1c(SCc2ccccc2)nc2c(c1=O)SCC2	-21.4%	
Cn1cc(/C=C/C(=O)N2CCCC(C(=O)c3ccc(C(F)(F)F)cc3)C2)cn1 (configuration not stated)	8.27%	
O=C1/C(=C\c2ccccc2Cl)SC(=S)N1CCC(=O)N1CCCc2ccccc21		6.51 µM (active)
Cc1cccc(C(=O)c2cccc(C)c2)c1	-27.9%	
COCCNC(=O)C(c1ccc(C)o1)N(Cc1cccs1)C(=O)c1snc(C(N)=O)c1N (configuration not stated)	-20.2%	
O=C(C[C@H]1C/C=C\C[C@@H](NC(=O)OCC2c3ccccc3-c3ccccc32)C(=O)O[C@@H](c2ccccc2)CNC1=O)N[C@H](CO)Cc1ccccc1		10.3 µM (active)
Nc1ccc(C(=O)NCc2ccccc2)cc1	-1.18%	
C=CCC1(CC=C)CCCN1C(=O)CC1C(=O)NCCN1Cc1ccccc1OC (configuration not stated)	-23.7%	
COC(=O)c1ccccc1NC(=O)CSc1ccccn1	2.84%	
O=C1CCCCC1Sc1ccc(Cl)cc1[N+](=O)[O-] (configuration not stated)	-11.8%	
Cc1cc(=O)oc2c1ccc1ccccc12	-4.42%	
CCN([C@H](CO)C(C)C)S(=O)(=O)c1ccccc1Br	-1.97%	
CCOC(=O)c1c(S(=O)(=O)NCC(=O)Nc2ccc(Cl)c(C(F)(F)F)c2)c(C)n(C)c1C		18.4 µM (active)
CCn1c(/C=N/NC(=O)c2ccc(OC)cc2)nc2ccccc21		13 µM (active)
Cc1nc(N)[nH]c(=O)c1Oc1cccc(C(F)(F)F)c1	-5.81%	
CCOc1ccc(C(=O)Nc2ccc3nc4c(c(Nc5ccccc5OC)c3c2)CCCC4)cc1		4.11 µM (active)
CC1(C(=O)O)CCN1C(=O)/C=C/c1ccccc1 (configuration not stated)	-1.88%	
CCS(=O)(=O)N1CCCC(C(=O)NCc2ccc(C)cc2)C1 (configuration not stated)	-12.6%	
c1ccc2c(CSCc3nc4ccccc4[nH]3)cccc2c1		16.4 µM (active)
Cc1nc2ccc(C(=O)N/N=C/c3ccc(O)cc3)cc2[nH]1	4.58%	

Structure (SMILES)	activity change, negative = growth inhibition	Potency
O=[N+]([O-])c1ccc(CN2CC(N3CCC(c4ccccc4)CC3)CS2(=O)=O)cc1 (configuration not stated)		18.4 µM (active)
O=C(NCc1ccncc1)C(=O)NCC1OCCN1S(=O)(=O)c1ccc(Br)cc1 (configuration not stated)	-13.7%	
Cc1nn2c(=O)cc(COC(=O)c3ccccc3NC(=O)COc3ccccc3C)nc2s1	-0.73%	
N#C/C=C(/c1ccc(F)cc1)N1CCOCC1	-2.86%	
CSc1ccc(/C=N/NC(=O)c2cccc(Cl)c2)cc1	2.7%	
CCN(CC)S(=O)(=O)c1ccc(OC)c(NC(=O)CCc2c(C)noc2C)c1	1.45%	
Cc1cccc(C(=O)OC(C)CN2CCCC2)c1 (configuration not stated)	-0.708%	
O=C(Nc1ccc(S(=O)(=O)N2CCCCC2)cc1)C1CC(=O)N(c2ccc(F)cc2)C1 (configuration not stated)	-7.16%	
CC(=O)Nc1cccc(OCC(=O)/C=C2\N(C)c3ccccc3C2(C)C)c1		6.51 µM (active)
COc1ccc(-c2nc3cnccn3c2NC(C)(C)CC(C)(C)C)cc1O		20.6 µM (active)
Cc1ccc(-c2c3c(=O)n(C)c(=O)n(C)c3cn2-c2ccccc2O)cc1	-1.44%	
CCNC(=O)N1CCCC(C(=O)c2ccc(-c3ccccc3)cc2)C1 (configuration not stated)		20.6 µM (active)
CC(=O)Nc1ccc(NC(=O)[C@@H](NC(=O)c2cccc(C)c2)C(C)C)cc1	6.73%	
COc1nc(N(C)C)nc(N2CC(=O)N(CCNS(=O)(=O)c3ccc(C)cc3)C2=N)n1	17.4%	
COC(=O)C[C@H]1C[C@@H]2c3cc(N(C)C)ccc3O[C@@H]2[C@H](CO)O1	6.29%	
O=C(CC1CCCCC1)NCc1ccc(F)cc1	-1.57%	
CCCCN(C(=O)COc1ccc(NC(C)=O)cc1)C1CCS(=O)(=O)C1 (configuration not stated)	-15.7%	
O=C(Nc1ccncc1)c1ccc([N+](=O)[O-])cc1Cl	-26.5%	
OCC[C@H]1C[C@H](O)[C@@H](O)[C@]2(CCc3ccccc3O2)O1	-14.2%	
CC1=C(C(=O)N2CCOCC2)CC(CC(=O)NCc2cccc3ccccc23)C(=O)N1CCC1=CCCCC1 (configuration not stated)	-11.8%	
CSCCC(NC(=O)c1ccccc1)C(=O)N1CCCCCCC1 (configuration not stated)	6.01%	
Cc1ccc(S(=O)(=O)N2CCCCC2)cc1NC(=O)CCNC(=O)c1ccccc1	-16.1%	
CCCCOC(=O)c1ccc(N2C(=O)CC(N3CCN(C/C=C/c4ccccc4)CC3)C2=O)cc1 (configuration not stated)	-15.8%	
CCc1ccc(-n2c(=S)sc3c(=O)n(-c4ccccc4OC)c(=S)[nH]c32)cc1	-29.9%	
Nc1ccccc1/C=N\N=C/c1ccccc1N	1.29%	
CC(=O)c1cccc(OCC(=O)OCC(=O)Nc2cc(S(=O)(=O)N3CCCCC3)ccc2C)c1	-0.0276%	

Structure (SMILES)	activity change, negative = growth inhibition	Potency
CC(C)=CCCC1(C)C=Cc2c(ccc3c2[nH]c2cc(O)c(C)cc23)O1 (configuration not stated)		16.4 µM (active)
CCNC(=O)N(CC)C[C@H]1N[C@@](CC)(C(=O)OC)[C@H]2C(=O)N(Cc3ccccc3)C(=O)[C@@H]12	-0.264%	
CCOC(=O)C1=C(O)CSC1=Nc1cccc(Cl)c1	0.891%	
CCC(=O)N1CCC(C(N)=O)(N2CCCCC2)CC1	8.22%	
O=C(COC(=O)c1ccc(F)cc1)Nc1nc2ccc([N+](=O)[O-])cc2s1	-14%	
CCn1c2ccccc2c2cc(NC(=O)CNC)ccc21	1.65%	
Cc1c(NC(=O)c2c([N+](=O)[O-])cnn2C)c(=O)n(-c2ccccc2)n1C	-1.75%	
Clc1cc(-c2ccc(/C=N/n3cnnc3)o2)ccc1Br	36%	
CCOC(=O)C(Sc1ncc(C#N)c(N)n1)C(C)C (configuration not stated)	-28%	
COc1ccccc1Cc1c(-c2ccc(Cl)cc2)nc2c3ccccc3ccn12		25.9 µM (active)
O=C(Nc1ccn(Cc2ccc(F)cc2)n1)c1ccncc1		18.4 µM (active)
O=C(CCC(=O)N1CCCC1)Nc1ccc([N+](=O)[O-])cc1	0.853%	
O=C(O)c1ccccc1CSc1nc2ccccc2s1	-12.8%	
COc1ccc(C(C(=O)NCc2ccccc2)n2c(=O)c(-c3ccccc3)nc3ccccc32)cc1 (configuration not stated)		14.6 µM (active)
COc1ccc(NC(=O)CSc2nnnn2-c2cccc(OC)c2)cc1	-2.26%	
CC1CC2=C(CC1/C=N/NC(N)=S)C(C)(C)CCC2 (configuration not stated)		4.11 µM (active)
CCC(CC)c1nn2cc(-c3ccccc3)nc2s1	-21.2%	
CN1C(=O)c2[nH]nc(-c3ccc(F)cc3)c2C1c1ccccn1 (configuration not stated)	-21.5%	
COc1ccc(C2NC(=O)C(=O)/C2=C(\O)c2ccc(Cl)cc2)cc1OC (configuration not stated)	1.92%	
CSc1c(SCc2ccccc2)cnn(Cc2ccccc2)c1=O	4.13%	
COc1ccc(OCC(=O)NNC(=O)C2CCC2)cc1	-23.6%	
CCOc1ccc(C2c3[nH]c4ccccc4c3CCN2Cc2cccn2-c2ncccn2)cc1 (configuration not stated)		20.6 µM (active)
CCc1noc(C)c1C(=O)NNC(=O)c1ccc(F)cc1	-18.6%	
Cc1cc(-c2ccccc2)n2nc(-c3ccccc3)cc2n1	-2.08%	
